Test systems include DU-145 prostate; K-562 leukemia; MALME-3M melanoma; MDA-MB-231 breast; RXF 393 renal; SF-268 CNS; SF-295 CNS; SF-539 CNS; UACC-257 melanoma; M14 melanoma.
Assay in all cases: NCI-60 one-dose screen, 48 h (100 = growth as untreated, 0 = no growth, -100 = all killed)
Holding throughout (details): 10 µM unless noted

Compounds without any hit were thinned out: in the full panel of roughly 83,000, 20% have a hit.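 Testing used 96-well plates and a 48-hour single-concentration exposure. Example: -40 means 40% of the starting cells died.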 Values without a mark were called inactive. Activity calls are given as the source filed them. Rule for the calls: active = growth percent below 10; inactive = the rest.

Consider `COc1cc2cc(C(=O)N3C[C@@H](CCl)c4c3cc(OC(=O)N(CCC(=O)N3CCN(C)CC3)[C@H]3CCSSC3)c3ccccc43)[nH]c2c(OC)c1OC`, for which the growth in the test on DU-145 prostate is -10.5% (active); with K-562 leukemia, -8.96% (active); in the test with MALME-3M melanoma it was -96.7% (active); in the test with MDA-MB-231 breast it was -74.8% (active); with RXF 393 renal it was -94.5% (active); with SF-268 CNS, -10.3% (active). The growth in the test on SF-295 CNS was -65.9% (active); in the test on SF-539 CNS it was -80.3% (active); with UACC-257 melanoma, -61.9% (active); in the test on M14 melanoma, -77.2% (active).
Regarding `Cc1cc(Cl)ccc1NC(=O)Nc1ccc(-c2ccc3c(c2)NC(=O)/C3=C\c2ccc[nH]2)cc1`, the growth in the test with DU-145 prostate was 96.3%; in the test with K-562 leukemia, 83.3%; in the test with MALME-3M melanoma, 99.9%; with MDA-MB-231 breast, 108%; in the test with RXF 393 renal it was 122%; with SF-268 CNS it was 109%. The growth in the test with SF-295 CNS was 105%; with SF-539 CNS it was 91.9%; with UACC-257 melanoma, 117%; in the test with M14 melanoma, 108%.
Consider `Cc1oc(-c2ccccc2)nc1CN[C@@H]1C[C@@H]2C[C@H]([C@H]1C)C2(C)C`, for which the growth is 65.5% in the test with DU-145 prostate; 11.6% in the test on K-562 leukemia; -61.7% (active) in the test on MALME-3M melanoma; 35.2% in the test on MDA-MB-231 breast; -78.7% (active) in the test on RXF 393 renal; 80.8% with SF-268 CNS. The growth with SF-295 CNS is 11%; in the test with SF-539 CNS, 14.8%; in the test on UACC-257 melanoma, 8.4% (active); in the test on M14 melanoma it was -63.1% (active).
For `COc1ccccc1/C=C/c1cccc(NC(=S)NCCCCN(C)C)c1`, the growth is -69% (active) with DU-145 prostate; 1.56% (active) in the test with K-562 leukemia; -90.6% (active) with MALME-3M melanoma; -89.8% (active) with MDA-MB-231 breast; -94.2% (active) in the test with RXF 393 renal; 6.05% (active) in the test with SF-268 CNS. The growth is -100% (active) in the test on SF-295 CNS, -93% (active) in the test on SF-539 CNS, -82.6% (active) in the test on UACC-257 melanoma and -74% (active) in the test on M14 melanoma.
As for `Cc1nn(-c2ccccc2)c2nc(C)n(C(=O)N/N=C/c3ccccc3)c(=O)c12`, the growth in the test with DU-145 prostate is 114%; in the test with K-562 leukemia, 95.6%; with MALME-3M melanoma it was 91.5%; in the test with MDA-MB-231 breast it was 91.8%; with RXF 393 renal, 111%; with SF-268 CNS, 104%. Moreover, the growth with SF-295 CNS was 94.9%; with SF-539 CNS, 93.8%; with UACC-257 melanoma, 106%; with M14 melanoma, 98.5%.
With `COc1ccc(-c2nc3ccccc3n2CC(=O)N=Nc2c(O)[nH]c3ccc(Br)cc23)cc1`, the growth was 33.7% in the test with DU-145 prostate; 35.3% in the test with K-562 leukemia; 79.3% with MALME-3M melanoma; 57.5% in the test on MDA-MB-231 breast; 64.3% in the test with RXF 393 renal; 96% in the test with SF-268 CNS. The growth in the test with SF-295 CNS is 81.1%; in the test with SF-539 CNS, 87.9%; in the test with UACC-257 melanoma, 120%; in the test on M14 melanoma, 77.4%.
For `CCN1C(=O)N(CC)C2NNC(Sc3c(C(=O)O)c4ccccc4n(CCC(C)C)c3=O)=NC21` (stereo not given), the growth with DU-145 prostate was 17.7%; in the test with K-562 leukemia it was 6.37% (active); with MALME-3M melanoma it was 46.5%; in the test with MDA-MB-231 breast, 10.9%; in the test on RXF 393 renal, -1.23% (active); in the test with SF-268 CNS, 49.3%. The growth with SF-295 CNS is -16.5% (active); with SF-539 CNS, -53.4% (active); in the test with UACC-257 melanoma, 40%; in the test with M14 melanoma, 12.1%.
`COc1c(F)ccc(C(=O)Nc2ccc3nc(NC(=O)C4CCCN(S(=O)(=O)c5ccc(C(C)(C)C)cc5)C4)sc3c2)c1F` (stereo not given): the growth in the test on DU-145 prostate is 79.5%; with K-562 leukemia it was 26.5%; in the test on MALME-3M melanoma it was 77.3%; in the test on MDA-MB-231 breast it was 47%; with RXF 393 renal it was 14.9%; with SF-268 CNS it was 68.5%. Also, the growth was 78.3% with SF-295 CNS, 74% in the test on SF-539 CNS, 69.3% in the test with UACC-257 melanoma and 87.6% with M14 melanoma.
Regarding `Cc1ccc(C2CC(c3ccc(NC(=S)Nc4ccccc4)cc3)=NN2c2ccc(S(N)(=O)=O)cc2)cc1` (stereo not given), the growth in the test on DU-145 prostate was 19.7%; with K-562 leukemia it was 22.7%; in the test with MALME-3M melanoma, -0.146% (active); in the test with MDA-MB-231 breast, 15.2%; in the test with RXF 393 renal, -16.1% (active); with SF-268 CNS it was 15.6%. Moreover, the growth with SF-295 CNS is 8.39% (active); with SF-539 CNS it was 10.3%; in the test with UACC-257 melanoma it was 36.6%; in the test on M14 melanoma it was 19%.
For `COc1ccc2[nH]c(=O)cc(-n3ncc(C(=O)/C=C/c4cc(OC)c(OC)c(OC)c4)c3C)c2c1`, the growth in the test on DU-145 prostate was -2.23% (active); with K-562 leukemia, 1.01% (active); in the test with MALME-3M melanoma it was -25.7% (active); with MDA-MB-231 breast it was 1.48% (active); with RXF 393 renal, -74.8% (active); with SF-268 CNS, 8.19% (active). Moreover, the growth in the test on SF-295 CNS is 11.3%; with SF-539 CNS, -59.8% (active); in the test on UACC-257 melanoma, -6.58% (active); with M14 melanoma, -48.3% (active).
With `O=C(/C=C1\C(=O)N(Cc2ccccc2)c2ccccc21)c1cc2ccccc2oc1=O`, the growth with DU-145 prostate was 104%; in the test on K-562 leukemia, 1.52% (active); in the test with MALME-3M melanoma it was 68.9%; with MDA-MB-231 breast, 81%; in the test on RXF 393 renal, 86.1%; in the test on SF-268 CNS, 95.6%. Besides, the growth in the test on SF-295 CNS was 104%; in the test on SF-539 CNS, 98.9%; in the test on UACC-257 melanoma it was 107%; in the test on M14 melanoma, 85.1%.
Consider `CC(C)C[C@H](NC(=O)[C@@H]1CCCCCCCCCCC(=O)N[C@@H](CC(=O)N2CCC[C@@H]2C2CCCC2)C(=O)N1)B(O)O`, for which the growth with DU-145 prostate is 6.72% (active); in the test on K-562 leukemia it was 0.735% (active); with MALME-3M melanoma it was -75.1% (active); with MDA-MB-231 breast it was -72.4% (active); in the test on RXF 393 renal, -84.8% (active); with SF-268 CNS it was 4.67% (active). The growth is -93.4% (active) in the test with SF-295 CNS, -44.8% (active) in the test with SF-539 CNS, -31% (active) in the test on UACC-257 melanoma and -48.2% (active) in the test with M14 melanoma.
As for `COC(=O)c1c(C(=O)OC)c2c3ccccc3c3ccccc3n2c1C(=O)C(F)(F)F`, the growth in the test with DU-145 prostate is 106%; with K-562 leukemia it was 97.2%; with MALME-3M melanoma it was 104%; in the test with MDA-MB-231 breast, 81.6%; in the test on RXF 393 renal, 101%; with SF-268 CNS it was 101%. For the same compound, the growth is 94.3% with SF-295 CNS, 95.2% in the test with SF-539 CNS, 111% in the test on UACC-257 melanoma and 97% with M14 melanoma.

For the origin of these results see PubChem BioAssay (NCI).
